Screening data deposited in PubChem BioAssay by several laboratories.
HSF-1 act – HSF-1 activators, primary screen, NIH3T3-HGL cells, MG132 stress, luminescence, single point | NIH3T3-HGL HSF-1 luciferase reporter, 8 h; 100% = twice DMSO control signal | activation, % at 9 µM | 300,000 compounds, 1.7% hits;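 active = mean replicate activation of at least 50% with a set share of replicates each reaching 50%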;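 note: 0% = median of the neutral control wells and 100% = twice that signal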
MITF TRPM1 HTS – activators of MITF-driven TRPM1 promoter reporter, primary screen, cell-based, SK-MEL-5, luciferase, single point; activation, % at 12.5 µM; SK-MEL-5 TRPM1-promoter luciferase, 24 h; % of positive control, neutral wells = 0; AID 588334, 2011; 300,000 compounds, 0.75% hits;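 active = mean activation of at least 80% with every replicate also reaching 80%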;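 note: 0% = neutral control wells and 100% = parthenolide positive control wells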
esBAF inh – Bmi1 luciferase reporter increase in mESCs, primary screen, esBAF inhibitor project, mouse ES cells, Bmi1 luciferase knock-in, single point | reporter increase, % at 12.5 µM | AID 602393, 2012 | 24 h; 100% = twice the neutral-well signal | 350,000 compounds, 2% hits; in the data active = activation above about 40%;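 note: 0% = median of the plate's neutral control wells and 100% = double that signal; a rise in the Bmi1 reporter signal indicates esBAF inhibition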
Wnt act – Wnt/beta-catenin pathway activators, primary screen, cell-based, plate reader, single point | Wnt/beta-catenin reporter cell assay, activator | activation, % at 9.35 µM | 300,000 compounds, 1.2% hits; in the data active = activation above about 30%, passing the limit was not always enough;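 note: 0% = neutral control wells and 100% = positive control wells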
HSF1 inhib – HSF1 inhibitors in luciferase reporter cells, primary screen, cell-based, NIH3T3, luminescence. 300,000 compounds, 0.77% hits. activity change, negative = inhibition, % at 7.5 µM (by protocol). NIH3T3-HGL HSE-luciferase, MG132-induced, luminescence 8 h; active compounds read low. AID 2098, 2009;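 active = more than half of replicate wells show activity change below -50%, luminescence cut by over half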;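 note: luciferase reports HSF-1 transcriptional activity via heat shock element; 0% = median of DMSO wells and -100% = zero luminescence signal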
SMARCA2 act – SMARCA2 (BRM) function activators, primary screen, cell-based, luminescence, high throughput. activation, % at 9.1 µM. 370,000 compounds, 1% hits. MG213 cells, MMTV-luciferase reporter, dexamethasone, overnight; in the data active = activation above about 7.8%;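 note: 0% = vehicle wells and 100% = reference activator wells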
Starred values were filed as active, the others as inactive. A selection: hits, their analogues and other compounds. The true share with any hit is near 4.3%.

How did COc1cccc(-c2ccc3c(c2)[C@H]2[C@H](CCN2Cc2ccccc2OC)[C@H](CO)N3)c1 do in these assays?
esBAF inh: -3

Results for Cc1ccc(N2C(=O)c3ccc(N)cc3C2=O)cc1C ?
HSF-1 act: 26; esBAF inh: 89*; HSF1 inhib: 11; SMARCA2 act: 1

How did CCOC(=O)C(=CNc1nc(-c2ccc3ccccc3c2)cs1)C(=O)OCC do in these assays?
HSF-1 act: 21; MITF TRPM1 HTS: 17; esBAF inh: 32; Wnt act: 8; HSF1 inhib: 0; SMARCA2 act: 4

Results for COc1ccc(/C=N/NC(=O)c2ccccc2OCc2ccccc2)c(OC)c1 ?
HSF-1 act: 12; MITF TRPM1 HTS: 1; esBAF inh: -5; Wnt act: -2; HSF1 inhib: -2; SMARCA2 act: -1

What do the screens show for `COc1cccc(NS(=O)(=O)c2ccc3c(c2)NC(=O)C(C)S3)c1` (stereo not given)?
HSF-1 act: 3; MITF TRPM1 HTS: 9; Wnt act: -1; HSF1 inhib: -1; SMARCA2 act: -4

Results for CSc1nc2ccc(NC(=O)c3ccc(Cl)s3)cc2s1 ?
esBAF inh: 50*; Wnt act: 26; SMARCA2 act: 3

What do the screens show for `COc1ccc(NC(=O)c2ccc(-c3c(C)noc3C)c3ccoc23)cc1`?
esBAF inh: 56*; Wnt act: 23; SMARCA2 act: -2

Results for CCS(=O)(=O)NCC[C@@H]1CC[C@@H](NC(=O)Nc2cc(Cl)cc(Cl)c2)[C@H](CO)O1 ?
esBAF inh: 1

Results for Cc1cc2nc(-c3ccc(SCC(=O)Nc4ccc(S(=O)(=O)N5CCCC5)cc4)nc3)[nH]c2cc1C ?
HSF-1 act: 37; MITF TRPM1 HTS: 27; Wnt act: 47*; HSF1 inhib: 26; SMARCA2 act: 6

How did CCCn1c(-c2cccs2)nc2c1c(=O)[nH]c(=O)n2Cc1ccccc1 do in these assays?
HSF-1 act: 29; MITF TRPM1 HTS: -13; esBAF inh: 2; Wnt act: 1; HSF1 inhib: 10; SMARCA2 act: -1

Results for COc1ccccc1C(=O)O/N=C(\N)c1ccc(Cl)cc1 ?
HSF-1 act: 35; MITF TRPM1 HTS: 38; esBAF inh: 52*; Wnt act: -4; HSF1 inhib: 31; SMARCA2 act: 6

What do the screens show for `Cc1noc(C)c1COC(=O)c1cc(C)n(-c2ccccc2)c1C`?
HSF-1 act: 24; esBAF inh: 80*; HSF1 inhib: 19; SMARCA2 act: 3

Results for CO[C@H](CN(C)S(=O)(=O)c1cn(C)cn1)[C@H](C)CN(C(=O)Nc1ccc(C(F)(F)F)cc1)[C@H](C)CO ?
esBAF inh: 1

Results for COC(=O)C1=C(Nc2ccccc2NC(=O)c2ccccc2C(=O)O)CSC1 ?
HSF-1 act: 36; MITF TRPM1 HTS: -6; esBAF inh: 26; Wnt act: 41*; HSF1 inhib: 16; SMARCA2 act: 2

What do the screens show for `Fc1ccccc1-c1nc2ccccc2[nH]1`?
HSF-1 act: 38; MITF TRPM1 HTS: 85*; Wnt act: 56*; HSF1 inhib: 22; SMARCA2 act: 4

Results for O=C(Nc1ccc(-c2nc3c(ccc4ccccc43)o2)cc1)c1ccco1 ?
HSF-1 act: 17; MITF TRPM1 HTS: 34; esBAF inh: 50*; Wnt act: 10; HSF1 inhib: 11; SMARCA2 act: 2

Results for O=C(NC(=S)Nc1ccc(N2CCOCC2)c(Cl)c1)c1cccs1 ?
HSF-1 act: 28; MITF TRPM1 HTS: 12; Wnt act: 2; HSF1 inhib: 6; SMARCA2 act: 2

Results for C[C@H](CO)N1C[C@H](C)[C@H](CN(C)C(=O)Nc2ccc(F)cc2)Oc2c(NC(=O)Nc3ccc(F)cc3)cccc2C1=O ?
esBAF inh: 2

What do the screens show for `Cc1noc(C)c1C(=O)N(C)C[C@H]1OCc2ccccc2-c2ccccc2C(=O)N([C@H](C)CO)C[C@@H]1C`?
esBAF inh: 2

Results for Cc1ccc(S(=O)(=O)N(C)C[C@H]2Oc3c(NS(=O)(=O)c4cccs4)cccc3C(=O)N([C@H](C)CO)C[C@@H]2C)cc1 ?
esBAF inh: -4

Results for CC(=O)n1cc(N(C(=O)CCl)c2ccc(Cl)cc2)c2ccccc21 ?
HSF-1 act: -84; HSF1 inhib: -84*

Results for O=C(N1CCOCC1)C12CCC3CC(CC(C3)C1)C2 ?
HSF-1 act: -64; MITF TRPM1 HTS: 5; esBAF inh: 3; Wnt act: -1; HSF1 inhib: -54*; SMARCA2 act: 0

What do the screens show for `CCSc1nnc(NC(=O)C(Cc2ccccc2)n2cccc2)s1` (stereo not given)?
HSF-1 act: -79; MITF TRPM1 HTS: 12; esBAF inh: -2; Wnt act: -3; HSF1 inhib: -75*; SMARCA2 act: 3

Results for Cc1cc(C(=O)COC(=O)C2=COCCO2)c(C)n1-c1ccc2c(c1)OCO2 ?
HSF-1 act: 5; MITF TRPM1 HTS: 64; esBAF inh: -3; Wnt act: 28; HSF1 inhib: 0; SMARCA2 act: 1

How did COc1ccc(NC(=O)c2ccc(NC(=O)c3cccs3)cc2)cc1 do in these assays?
HSF-1 act: -2; MITF TRPM1 HTS: 0; Wnt act: -4; HSF1 inhib: -3; SMARCA2 act: -1

Results for Cc1ccc(S(=O)(=O)c2nc(S(=O)(=O)c3ccc(C)cc3)c(N3CCN(CCO)CC3)s2)cc1 ?
HSF-1 act: 57*; MITF TRPM1 HTS: -10; esBAF inh: -4; Wnt act: -6; HSF1 inhib: 10; SMARCA2 act: 0

How did c1ccc2[nH]c(SCC3CCCCO3)nc2c1 (stereo not given) do in these assays?
HSF-1 act: -10; MITF TRPM1 HTS: 87*; Wnt act: 40*; HSF1 inhib: 5; SMARCA2 act: 3

How did O=C(N[C@@H]1CC[C@H](CCn2cc(-c3cccnc3)nn2)O[C@@H]1CO)c1ccccc1F do in these assays?
esBAF inh: 1

Results for Cc1ccc(S(=O)(=O)Nc2ccc3c(c2)CC(=O)N([C@@H](C)CO)C[C@@H](C)[C@H](CN(C)Cc2ccc4c(c2)OCO4)O3)cc1 ?
esBAF inh: -1

What do the screens show for `O=C(Nc1cccc(C(F)(F)F)c1)c1c(O)c2ccccc2[nH]c1=O`?
HSF-1 act: 29; esBAF inh: 9; HSF1 inhib: 15

How did CCN(Cc1ccccc1)S(=O)(=O)c1ccc(F)cc1 do in these assays?
HSF-1 act: -67; esBAF inh: 2; Wnt act: 0; HSF1 inhib: -62*; SMARCA2 act: 0

What do the screens show for `CCc1ccc2nc(NC(=O)C3CCN(c4ncnc5sc(C)c(C)c45)CC3)sc2c1`?
MITF TRPM1 HTS: 20; esBAF inh: 60*; Wnt act: 22; SMARCA2 act: 5
